Pf growth 48h = inhibits P. falciparum growth in the first generation, 48 h; P. falciparum luciferase growth in erythrocytes, 48 h; 5.9% of 310,000 active; Potency, µM (top dose mostly 28.7 µM), actives largely listed as inhibitors; active means well fitted inhibition curve with a large enough effect; inconclusive means small, poorly fitted or top-dose-only effect, or another doubt; inactive means no such curve, though single readings can be large or run the other way
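In quantitative HTS format, infected erythrocytes bearing luciferase-reporter parasites were treated for a single generation at 37 C. Luminescence after adding detection reagent served as the growth measure.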
Shiga inhibitor = Shiga toxin inhibition; Vero cells, Shiga toxin protein synthesis inhibition reporter; inhibition, % at 38.7 µM; 9.2% of 290,000 active; AID 2315; in the data active means inhibition mostly above about 28%, no sharp cut-off; inactive means mostly below about 43%
SARS PLP yeast = SARS-CoV PLP inhibition in yeast; AID 485353; S. cerevisiae expressing SARS-CoV PLpro, growth rescue; 0.19% of 330,000 active; Potency, µM (titrated, usually from 32.9 µM), usual class: activators; further: nearly all actives have a fitted effect of over 55% in size
Pf growth 96h = inhibits malaria parasite growth, 96 h. P. falciparum luciferase reporter growth, 96 h. 6.9% of 320,000 active. Potency, µM (doses to about 28.7 µM), actives largely listed as inhibitors; active means well fitted inhibition curve with a large enough effect; inconclusive means small, poorly fitted or top-dose-only effect, or another doubt; inactive means no such curve, though single readings can be large or run the other way
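Cell-based qHTS: luciferase-tagged P. falciparum in erythrocytes (2% hematocrit, 0.05% parasitemia final) incubated with compounds for 96 hours, 37 C, 5% CO2; luciferase detection reagent then added and luminescence measured.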
NS1 function inh = influenza NS1 inhibition | 0.4% of 270,000 active | AID 2326 | Potency, µM (top dose mostly 46.1 µM); further: actives are rising curves; nearly all actives have a fitted effect of over 50% in size
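S. cerevisiae expressing influenza A NS1, grown in glucose, washed, then diluted 1:100 into pH 6.0 -URA galactose medium with 23 nl compound. Growth recovery read as OD600; NS1-free strain serves as control.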
CHX counter = counter-screen for Shiga toxin inhibitors: cycloheximide protein synthesis inhibition. cell reporter, cycloheximide protein synthesis inhibition counterscreen. max response, %. 12% of 300,000 active. AID 2314; in the data active means max response mostly above about 13%, no sharp cut-off; inactive means mostly below about 14%; further: read at 38.3 µM for the half of the compounds with a filed dose
Hits are given with their value; 0 = inactive; ? = inconclusive; - = not tested or not shown; [ ] = another dose, or the depositor's remark. Sampled rows, rich in hits. Any-hit rate of the full collection: about 21%. Unless noted, the call rests on the fitted dose curve.

SMILES | Pf growth 48h | Shiga inhibitor | SARS PLP yeast | Pf growth 96h | NS1 function inh | CHX counter
O=C(CSc1ccccc1)Nc1ccc(N2CCN(c3ccccc3)CC2)c(F)c1 | 0 | 0 | 0 | 0 | 0 | 0
S=C(NCC1CCCO1)Nc1ccc(Cl)c(Cl)c1 (stereo not drawn) | 0 | 49.6 | 0 | 0 | 0 | 0
Cc1c(NC(=O)c2ccc3nsnc3c2)cccc1[N+](=O)[O-] | 0 | 0 | 0 | 0 | 0 | 0
O=C(C1CCCN(c2ncnc3c2nc2n3CCCCC2)C1)N1CCN(c2ccccc2F)CC1 (stereo not drawn) | ? | 0 | 0 | 0 | 0 | 0
COc1ccc2c(c1)OC[C@H]1[C@H]2N2C(=O)c3cc(Br)ccc3NC(=O)[C@@]2(C)[C@H]1c1ccccc1 | 1.7µM | - | 0 | 5.2µM | - | -
Nc1ccc(N2CCN(c3ccccc3)CC2)c(F)c1 | 0 | 57.4 | 0 | 0 | 0 | 14.4
CCNc1nc(NC(C)C)nc(SCCOC(=O)c2ccccc2)n1 | 0 | 0 | 0 | 0 | 0 | 0
COC(=O)[C@]1(Cc2ccccc2)N[C@H](CN(C)C(=O)c2ccccc2)[C@@H]2C(=O)N(Cc3ccccc3)C(=O)[C@@H]21 | - | - | 0 | - | - | -
O=C(CN1CCOCC1)N/N=C/c1ccc(C(=O)O)cc1 | 0 | 84.8 | 0 | 0 | - | 52.9
Cc1nc(SCc2ccc(OCCC(C)C)cc2)n[nH]1 | 0 | 154 | 0 | 0 | 0 | 49
CC(C)c1nc(C#N)c(NCCCn2ccnc2)o1 | 0 | 0 | 0 | - | 0 | 0
Cc1ccc(/C=N/Nc2nc(Cl)c(Cl)cc2Cl)s1 | 0 | 95.6 | 0 | 0 | 0 | 28.3
Cc1ccc(C(=O)Nc2nnc(-c3ccncc3)o2)cc1 | 0 | 0 | 0 | 0 | 0 | 9.8
COc1ccc(OC)c(NC(=O)CSc2nnc(CNC(=O)c3cccs3)o2)c1 | 0 | 0 | 0 | ? | 0 | 0
COc1ccc(NC(=O)C2CC(=O)N(Cc3ccco3)C2)cc1Cl (stereo not drawn) | 0 | - | 0 | 0 | - | -
CCCCN1C(=O)N(C)C2NC(=S)NC21 (stereo not drawn) | 0 | 0 | 0 | 0 | 0 | 0
Cn1c(Cc2cccs2)nnc1SCC(=O)Nc1ccc(F)cc1F | 0 | - | 0 | 0 | - | -
COc1ccc(NC(=O)C2CCN(Cc3cnn(-c4ccccc4)c3-n3cccc3)CC2)cc1OC | ? | 49 | - | 0 | 0 | 34
Cc1cc(CN(C)C(=O)c2cc(COc3ccc(C)c(C)c3)on2)on1 | 0 | 64 | 0 | 0 | 0 | 56
Cc1ccc(/C(N)=N/OC(=O)C23CC4CC(CC(C4)C2)C3)cc1 | 0 | 101.5 | 0 | ? | 0 | 22.8
O=C(COC(=O)c1ccc(Br)o1)NCC1CCCCC1 | - | - | 0 | - | - | -
CCCCCC(=O)Nc1nc(C)c(-c2csc(Nc3ccccc3OCC)n2)s1 | ? | 0 | 0 | ? | 0 | 0
Fc1ccc(CSc2ccc3nnc(-c4cccnc4)n3n2)cc1 | 0 | 0 | 0 | ? | - | 0
COc1ccc(C2=Nc3ccccc3OC2)cc1 | - | 99 | 0 | 0 | 0 | 46
Cc1c(Cl)cccc1NC(=S)NCCc1ccc(S(N)(=O)=O)cc1 | 0 | 0 | 0 | 10µM | 0 | 0
SMILES | Pf growth 48h | Shiga inhibitor | SARS PLP yeast | Pf growth 96h | NS1 function inh | CHX counter
COc1cc(-c2c(C#N)c(N)nc3[nH]c(=S)[nH]c(=O)c23)ccc1O | - | 0 | 0 | 0 | 0 | 0
COCCC(=O)N1CCCC(CCC(=O)NCc2ccc(F)c(F)c2)C1 (stereo not drawn) | 0 | 79 | 0 | 0 | 0 | 17
C=CCN1CCN(C(CC(C)C)c2nnnn2CCOC)CC1 (stereo not drawn) | 0 | 0 | 0 | 0 | 0 | 0
O=C(Nc1ccc(OCc2ccccc2Cl)cc1)c1cccnc1 | ? | 0 | 0 | ? | 0 | 0
O=C(c1cc(C2CC2)nc2ccc(Br)cc12)N1N=C(C(F)F)CC1(O)C(F)F (stereo not drawn) | ? | 0 | 0 | 9.3µM | 0 | 0
COc1ccc(Cc2nc(-c3ccncc3)no2)cc1 | ? | 85 | 0 | ? | 0 | 37
N#Cc1c(N2C(=O)Nc3ccccc3N2O)sc2c1CCCC2 | 0 | 0 | 0 | 0 | - | 0
CNC(=S)N(Cc1ccc(OC)cc1)C1CC(=O)N(c2ccc(C(=O)OC)cc2)C1=O (stereo not drawn) | ? | 0 | 0 | 5.9µM | 0 | 0
Cc1ccc(S(=O)(=O)CCC(=O)OCC(=O)NCc2ccc(Cl)cc2)cc1 | 0 | 0 | 0 | 0 | - | 0
COc1cc([N+](=O)[O-])ccc1NC(=S)NCc1ccccn1 | 0 | 0 | 0 | 0 | 0 | 0
Cc1ccc(C)c(OCc2nnc(NC(=O)c3ccco3)s2)c1 | 0 | 0 | 0 | 10µM | 0 | 0
Cc1nc2c(ccc3nc(NC(=O)Cc4ccccc4)sc32)s1 | 0 | 36 | 0 | 0 | 0 | 36
Cc1c(CCOC(=O)CC23CC4CC(CC(C4)C2)C3)sc[n+]1Cc1ccccc1 | 7.38µM | 0 | 0 | ? | 0 | 0
COc1ccc(N2CC(C(=O)Nc3ccccc3C(=O)NC3CC3)CC2=O)cc1 (stereo not drawn) | 0 | 0 | 0 | 0 | 0 | 0
CCCCOc1ccc(CN(CCO)CCO)cc1[N+](=O)[O-] | 0 | 124.6 | 0 | 0 | 0 | 49.9
CCOC(=O)N1CCC(n2c(SCC(=O)NCCC3=CCCCC3)nc3ccccc3c2=O)CC1 | 9.3µM | 0 | 0 | ? | 0 | 0
CN1CCN(S(=O)(=O)c2ccc(-c3ccc(Cl)cc3)cc2)CC1 | 0 | 0 | 0 | - | 0[9.22 µM] | 0
COc1ccc(N(CC(=O)Nc2ccccc2OC)S(=O)(=O)c2ccccc2)cc1Cl | ? | - | 0 | 0 | 0 | 0
Nc1ncnc2c1ncn2C1OC(C(=O)NC2CC2)C(O)C1O (stereo not drawn) | 0 | - | - | 0 | - | -
CC(=O)c1cccc(NC(=O)C2CC(=O)N(c3cccc(C)c3C)C2)c1 (stereo not drawn) | 1.5µM | 0 | 0 | 0 | 0 | 0
CC(=O)c1cccc(NS(=O)(=O)c2cc3c(cc2C)NC(=O)CO3)c1 | 0 | 0 | 0 | 15µM | 0 | 0
Cn1cc(CCC(=O)N2CCCC(CCC(=O)NCc3ccc(F)c(F)c3)C2)cn1 (stereo not drawn) | ? | 43 | 0 | 0 | 0 | 17
O=C(NCc1cccnc1)c1cccs1 | 0 | 0 | 0 | 0 | 0 | 0
CCCCNC1=CC(=O)C(=O)c2ccccc21 | 0 | 0 | 0 | 0 | 0 | 0
O=C(Nc1nc(-c2cccs2)cs1)c1cccc(S(=O)(=O)N2CCCCC2)c1 | ? | 0 | 0 | ? | 0 | 17.6
SMILES | Pf growth 48h | Shiga inhibitor | SARS PLP yeast | Pf growth 96h | NS1 function inh | CHX counter
O=C(CN1C(=O)c2ccccc2C1=O)Nc1ccccc1C(=O)NC1CCCCC1 | 0 | 0 | 0 | - | 0 | 0
Cc1csc(NC(=O)CSc2nnc(-c3ccoc3C)n2C(C)c2ccccc2)n1 (stereo not drawn) | ? | 0 | 0 | 0 | 0 | 0
O=C(/C=C/c1ccc2c(c1)OCO2)NC1CCCC1 | 0 | - | 0 | 0 | 0 | 27.0
CCn1c(CC(=O)Nc2ccc(F)cc2)nnc1SCC(=O)Nc1nnc(C)s1 | 0 | 0 | 0 | 0 | 0 | 0
O=C(CCc1ccccc1)Nc1ccc2c(c1)OCO2 | 0 | 89.2 | 0 | 0 | 0 | 52.6
COc1ccc(-c2nc3cnccn3c2NCc2ccccc2)cc1SC1CCCCC1 | ? | - | 0 | 13µM | - | -
CC(C)NC(=O)Nc1cccc(Cl)c1 | 0 | 0 | 0 | 0 | 0 | 0

Bioassay records as filed in PubChem BioAssay.
